Reference: PubChem BioAssay (NCI)
Compounds without any hit were thinned out: in the full panel of roughly 79,000, 15% have a hit. Unmarked numbers belong to inactive results. The source made the active and inactive calls. No stated cut-off is given here; in the data, active means growth inhibition above about 70%; inactive means the rest.

Columns and labels:
[1] = NCI Yeast Anticancer Drug Screen. Data for the rad50 strain (AID 155);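 further: 0% = growth of vehicle-only cultures of the same strain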; details: S. cerevisiae rad50 strain growth inhibition, hits give high values
Summary of the method: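 Yeast carrying a defined DNA repair defect were exposed to test compounds, and growth was compared with vehicle-treated controls to give percent inhibition.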

[2] = NCI Yeast Anticancer Drug Screen. Data for the mec2-1 strain (AID 157); details: S. cerevisiae mec2-1 strain, hits give high values
Summary of the method: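 Growth inhibition is read against vehicle-treated controls after compound exposure of the mec2-1 yeast strain, which is defective in DNA damage repair or cell cycle control.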

[3] = NCI Yeast Anticancer Drug Screen. Data for the sgs1 mgt1 strain (AID 161);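 further: 0% = growth of cultures given vehicle only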; details: S. cerevisiae sgs1 mgt1 strain, hits give high values
Summary of the method: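 Yeast cells carrying a defined DNA-repair defect were exposed to test compounds. Growth inhibition was measured relative to vehicle-treated controls.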

[4] = NCI Yeast Anticancer Drug Screen. Data for the cln2 rad14 strain (AID 165);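 further: 0% = growth equal to vehicle treated cultures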; details: S. cerevisiae cln2 rad14 strain, hits give high values
Summary of the method: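 Growth inhibition, relative to vehicle-treated controls, is the read-out. The test organism is a yeast strain with defined genetic alterations, cln2 rad14.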

[5] = NCI Yeast Anticancer Drug Screen. Data for the bub3 strain (AID 167); details: S. cerevisiae bub3 mutant strain, hits give high values
Summary of the method: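 Compounds were applied to a genetically altered yeast strain carrying a cell-cycle control defect. Growth inhibition was scored against vehicle-treated controls.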

[6] = NCI Yeast Anticancer Drug Screen. Data for the mlh1 rad18 strain (AID 175); details: S. cerevisiae mlh1 rad18 strain growth inhibition, hits give high values
Summary of the method: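 Cells of a genetically altered yeast strain, deficient in DNA damage repair, were treated with compound. Their growth was then compared with that of vehicle-treated cultures to give inhibition.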

[7] = at 5.0 µM (retest, dose inferred, filed as 0.5)
[8] = at 50.0 µM (retest, dose inferred, filed as 5.0)

SMILES	growth inhibition [1, 7] [%]	growth inhibition [1, 8]	growth inhibition ([1]; at 50.0 µM)	growth inhibition [2, 7]	growth inhibition [2, 8]	growth inhibition ([2]; at 50.0 µM)	growth inhibition [3, 7]	growth inhibition [3, 8]	growth inhibition ([3]; at 50.0 µM)	growth inhibition [4, 7] [%]	growth inhibition [4, 8]	growth inhibition ([4]; at 50.0 µM)	growth inhibition [5, 7] [%]	growth inhibition [5, 8]	growth inhibition ([5]; at 50.0 µM)	growth inhibition [6, 7]	growth inhibition [6, 8]	growth inhibition ([6]; at 50.0 µM)
N#CC1=C(C#N)Sc2nc3cc(Cl)ccc3nc2S1	17	99% (active)	68.7%	24%	99% (active)	91.1% (active)	30%	98% (active)	77.9% (active)	25	99% (active)	20.6%	19	98% (active)	41.9%	29%	99% (active)	94.8% (active)
NC(=S)N/N=C\C12CC3CC(CC(C3)C1)C2	57	98% (active)	97.4% (active)	73% (active)	97% (active)	93.7% (active)	70% (active)	98% (active)	92.8% (active)	25	97% (active)	71.5% (active)	62	98% (active)	95.6% (active)	77% (active)	99% (active)	96.5% (active)
CCN(CC)CC(O)c1ccc(/C=C/c2ccc(Cl)cc2)cc1 (configuration not stated)	12	95% (active)	98.1% (active)	6%	97% (active)	98% (active)	8%	98% (active)	58.5%	12	97% (active)	98.7% (active)	17	96% (active)	98.6% (active)	15%	97% (active)	98.4% (active)
CCCCC(=O)N/N=C(\C)[C@]1(O)Cc2c(O)c3c(c(O)c2[C@@H](OC2CC(N)C(O)C(C)O2)C1)C(=O)c1c(OC)cccc1C3=O (some centres not stated)	64	97% (active)	98.7% (active)	-12%	97% (active)	99.2% (active)	17%	97% (active)	51.5%	8	89% (active)	97.1% (active)	15	98% (active)	98.5% (active)	17%	97% (active)	98.5% (active)
Nc1ccc(Cl)c2c1C(=O)c1ccccc1C2=O	40	19%	98.8% (active)	13%	7%	56.8%	0%	41%	89.2% (active)	-4	3%	46.6%	0	30%	34.1%	13%	12%	89.3% (active)
Cc1c[nH]c(C(=O)O)c1-c1ccc2c(-c3ccccc3)nc3ccccc3n12	14	96% (active)	82.8% (active)	11%	99% (active)	91% (active)	10%	99% (active)	89.4% (active)	8	99% (active)	89% (active)	13	99% (active)	85.9% (active)	12%	95% (active)	91.8% (active)
COc1ccc(NC(=O)C(Cc2ccccc2)NC(C)=O)cc1 (configuration not stated)	9	7%	48.6%	1%	-9%	-5.75%	-12%	-14%	3.15%	-5	1%	-55.5%	-4	-2%	9.7%	-1%	-25%	6.2%
CCOC(=O)C(=O)NNc1ccccc1	22	89% (active)	97.8% (active)	3%	82% (active)	94.8% (active)	13%	61%	98.7% (active)	-1	57%	92.7% (active)	17	96% (active)	97.5% (active)	31%	95% (active)	98.9% (active)
CCOC(=O)c1c(C)n(C)c2c1nnc1ccccc12	16	85% (active)	64.7%	15%	79% (active)	51.1%	19%	82% (active)	59%	12	69%	55.2%	1	73% (active)	46%	7%	83% (active)	57.1%
